Among the data in publication PMC7862700, “An all-to-all approach to the identification of sequence-specific readers for epigenetic DNA modifications on cytosine” are binding signal values, retold here.

Holding throughout (test): DAPPL (digital affinity profiling via proximity ligation, sequencing); 10 mM Tris-HCl pH 7.5, 50 mM NaCl, 1 mM DTT, 4% glycerol, room temperature, 30 min; GST-TFs on glutathione beads, 16-mer random dsDNA library, 0.1% formaldehyde crosslink after washing; high values mean tight binding
The target in one assay is T1, FEV (Homo sapiens, UniProt Q99581 1-238).
T1 sequence: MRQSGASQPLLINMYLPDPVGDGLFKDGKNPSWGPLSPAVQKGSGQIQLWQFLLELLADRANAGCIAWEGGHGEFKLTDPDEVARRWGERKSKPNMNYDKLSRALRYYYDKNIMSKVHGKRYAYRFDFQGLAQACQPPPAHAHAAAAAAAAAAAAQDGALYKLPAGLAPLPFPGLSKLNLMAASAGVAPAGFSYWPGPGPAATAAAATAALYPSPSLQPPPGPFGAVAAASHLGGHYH
The following applies: protein: recombinant; tags: N-terminal GST; dsDNA, one strand shown. In a few lines:
(§1)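 Binding signal is each hexamer's read frequency for a factor divided by its frequency in the tag-only sample. The factors were GST-fused human transcription factors from yeast, captured on glutathione beads, DNA-barcoded and pooled with that sample. Pools were incubated with 200 nmole of a random double-stranded 16-mer DNA library in Tris/NaCl/DTT/glycerol buffer at room temperature for 30 min, then washed, crosslinked with 0.1% formaldehyde, proximity-ligated with BsaI/T4 ligase (1 h, 37 °C), PCR-amplified and sequenced on an Illumina NextSeq500.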

The target in another assay is ETV5 (Homo sapiens, UniProt P41161 1-510). The following applies: protein: recombinant; tags: N-terminal GST; dsDNA, one strand shown. In short, it runs like this: as §1
Chain of ETV5 (P41161 whole entry): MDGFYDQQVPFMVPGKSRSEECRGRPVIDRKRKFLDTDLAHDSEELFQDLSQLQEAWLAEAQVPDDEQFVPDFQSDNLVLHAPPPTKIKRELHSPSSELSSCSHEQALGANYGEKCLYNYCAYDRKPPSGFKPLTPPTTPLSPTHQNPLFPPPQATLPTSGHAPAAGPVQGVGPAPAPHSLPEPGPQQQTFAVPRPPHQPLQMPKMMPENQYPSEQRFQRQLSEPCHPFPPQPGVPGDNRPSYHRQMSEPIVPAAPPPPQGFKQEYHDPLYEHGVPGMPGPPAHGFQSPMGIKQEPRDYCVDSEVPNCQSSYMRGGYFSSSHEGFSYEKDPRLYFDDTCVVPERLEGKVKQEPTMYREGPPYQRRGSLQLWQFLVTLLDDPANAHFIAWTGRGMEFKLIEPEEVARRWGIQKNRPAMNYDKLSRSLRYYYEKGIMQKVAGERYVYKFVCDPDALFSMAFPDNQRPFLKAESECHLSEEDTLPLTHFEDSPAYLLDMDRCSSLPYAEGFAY
A further assay concerns the target HSF1 (Homo sapiens, UniProt Q00613 1-529). Particulars: protein: recombinant; tags: N-terminal GST; chain copies: 3; dsDNA, one strand shown. In short, it runs like this:
as §1

Another assay has as its target T2, SPIC (Homo sapiens, UniProt Q8N5J4 1-248).
T2 sequence: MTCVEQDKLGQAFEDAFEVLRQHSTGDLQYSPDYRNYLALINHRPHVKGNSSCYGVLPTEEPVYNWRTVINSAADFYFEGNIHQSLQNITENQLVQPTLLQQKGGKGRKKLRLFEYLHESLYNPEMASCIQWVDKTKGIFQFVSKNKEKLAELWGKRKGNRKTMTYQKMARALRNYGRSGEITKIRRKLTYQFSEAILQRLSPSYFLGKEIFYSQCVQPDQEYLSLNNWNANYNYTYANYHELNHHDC
Particulars: protein: recombinant; tags: N-terminal GST; dsDNA, one strand shown. In short, it runs like this: as §1

In another assay the target is ELF4 (Homo sapiens, UniProt Q99607 1-663). The following applies: protein: recombinant; tags: N-terminal GST; dsDNA, one strand shown. In short, it runs like this:
as §1

A further assay has as its target T3, ELK4 (Homo sapiens, UniProt P28324-2 1-405).
T3 sequence: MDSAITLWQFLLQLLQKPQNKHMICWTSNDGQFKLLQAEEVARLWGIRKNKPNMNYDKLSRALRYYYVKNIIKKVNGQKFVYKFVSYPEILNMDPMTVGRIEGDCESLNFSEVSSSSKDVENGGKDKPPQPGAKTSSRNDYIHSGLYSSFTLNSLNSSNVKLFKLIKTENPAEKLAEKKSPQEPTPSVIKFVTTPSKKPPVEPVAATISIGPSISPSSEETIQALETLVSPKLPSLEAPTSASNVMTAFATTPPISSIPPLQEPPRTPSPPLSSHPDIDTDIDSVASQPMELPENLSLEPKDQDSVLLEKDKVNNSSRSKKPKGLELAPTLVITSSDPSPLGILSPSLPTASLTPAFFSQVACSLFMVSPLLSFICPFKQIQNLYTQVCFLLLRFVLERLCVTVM
Particulars: protein: recombinant; tags: N-terminal GST; dsDNA, one strand shown. In a few lines:
as §1

The target in another assay is T4, ETV2 (Homo sapiens, UniProt O00321 1-342).
T4 sequence: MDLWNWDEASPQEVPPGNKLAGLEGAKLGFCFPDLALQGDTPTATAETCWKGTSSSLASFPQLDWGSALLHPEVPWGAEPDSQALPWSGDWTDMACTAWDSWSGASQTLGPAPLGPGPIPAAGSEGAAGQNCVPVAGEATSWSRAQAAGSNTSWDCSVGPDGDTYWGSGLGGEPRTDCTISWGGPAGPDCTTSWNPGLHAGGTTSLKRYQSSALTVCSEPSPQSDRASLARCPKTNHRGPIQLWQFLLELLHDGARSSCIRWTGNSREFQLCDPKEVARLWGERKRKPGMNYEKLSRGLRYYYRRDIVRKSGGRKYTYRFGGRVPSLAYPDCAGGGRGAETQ
Particulars: protein: recombinant; tags: N-terminal GST; dsDNA, one strand shown. In a few lines: as §1

A further assay addresses T5, ELF3 (Homo sapiens, UniProt P78545 1-371).
T5 sequence: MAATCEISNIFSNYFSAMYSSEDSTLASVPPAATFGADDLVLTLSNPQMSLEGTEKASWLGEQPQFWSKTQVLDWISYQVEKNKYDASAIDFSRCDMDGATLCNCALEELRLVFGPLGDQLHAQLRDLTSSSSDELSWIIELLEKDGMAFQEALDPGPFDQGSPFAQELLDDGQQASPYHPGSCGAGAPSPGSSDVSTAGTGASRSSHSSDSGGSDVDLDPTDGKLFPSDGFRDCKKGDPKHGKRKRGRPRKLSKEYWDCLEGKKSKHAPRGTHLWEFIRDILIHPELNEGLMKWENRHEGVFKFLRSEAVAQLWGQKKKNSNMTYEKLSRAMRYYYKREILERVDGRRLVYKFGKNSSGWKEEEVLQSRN
Particulars: protein: recombinant; tags: N-terminal GST; dsDNA, one strand shown. In short, it runs like this: as §1

The next assay concerns the target CRX (Homo sapiens, UniProt O43186 1-299). Particulars: protein: recombinant; tags: N-terminal GST; dsDNA, one strand shown. In a few lines:
as §1

The next assay has as its target ETV1 (Homo sapiens, UniProt P50549 1-477). The following applies: protein: recombinant; tags: N-terminal GST; dsDNA, one strand shown. In a few lines:
as §1

The target in a further assay is T6, ERF (Homo sapiens, UniProt P50548 1-548).
T6 sequence: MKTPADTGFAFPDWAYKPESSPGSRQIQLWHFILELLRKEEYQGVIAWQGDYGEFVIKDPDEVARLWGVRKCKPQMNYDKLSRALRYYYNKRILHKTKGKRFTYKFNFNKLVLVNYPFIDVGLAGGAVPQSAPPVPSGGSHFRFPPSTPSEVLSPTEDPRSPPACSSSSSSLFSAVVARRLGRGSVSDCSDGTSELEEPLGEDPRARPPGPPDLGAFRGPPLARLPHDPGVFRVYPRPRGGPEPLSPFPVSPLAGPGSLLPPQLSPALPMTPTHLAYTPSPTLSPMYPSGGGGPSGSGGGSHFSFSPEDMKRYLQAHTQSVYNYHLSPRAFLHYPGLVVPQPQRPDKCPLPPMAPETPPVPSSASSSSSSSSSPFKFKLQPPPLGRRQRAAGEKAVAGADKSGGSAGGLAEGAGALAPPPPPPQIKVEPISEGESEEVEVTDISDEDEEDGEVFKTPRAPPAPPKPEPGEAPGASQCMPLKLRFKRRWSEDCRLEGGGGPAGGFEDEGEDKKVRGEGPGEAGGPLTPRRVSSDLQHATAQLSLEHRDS
The following applies: protein: recombinant; tags: N-terminal GST; dsDNA, one strand shown. In a few lines: as §1

The target in the next assay is T7, ETV3L (Homo sapiens, UniProt Q6ZN32 1-361).
T7 sequence: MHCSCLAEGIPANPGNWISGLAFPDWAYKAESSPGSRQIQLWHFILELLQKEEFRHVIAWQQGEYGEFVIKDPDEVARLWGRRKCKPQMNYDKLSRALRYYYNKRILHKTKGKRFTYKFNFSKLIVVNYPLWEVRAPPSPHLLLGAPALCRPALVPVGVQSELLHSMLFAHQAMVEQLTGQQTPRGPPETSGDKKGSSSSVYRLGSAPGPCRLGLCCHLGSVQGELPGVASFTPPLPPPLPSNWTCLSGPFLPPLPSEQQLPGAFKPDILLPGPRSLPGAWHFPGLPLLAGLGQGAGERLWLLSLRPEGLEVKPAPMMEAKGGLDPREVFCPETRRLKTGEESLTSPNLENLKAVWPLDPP
Particulars: protein: recombinant; tags: N-terminal GST; dsDNA, one strand shown. In short, it runs like this: as §1

For the next assay, the target named is T8, ETS2 (Homo sapiens, UniProt P15036 1-469).
T8 sequence: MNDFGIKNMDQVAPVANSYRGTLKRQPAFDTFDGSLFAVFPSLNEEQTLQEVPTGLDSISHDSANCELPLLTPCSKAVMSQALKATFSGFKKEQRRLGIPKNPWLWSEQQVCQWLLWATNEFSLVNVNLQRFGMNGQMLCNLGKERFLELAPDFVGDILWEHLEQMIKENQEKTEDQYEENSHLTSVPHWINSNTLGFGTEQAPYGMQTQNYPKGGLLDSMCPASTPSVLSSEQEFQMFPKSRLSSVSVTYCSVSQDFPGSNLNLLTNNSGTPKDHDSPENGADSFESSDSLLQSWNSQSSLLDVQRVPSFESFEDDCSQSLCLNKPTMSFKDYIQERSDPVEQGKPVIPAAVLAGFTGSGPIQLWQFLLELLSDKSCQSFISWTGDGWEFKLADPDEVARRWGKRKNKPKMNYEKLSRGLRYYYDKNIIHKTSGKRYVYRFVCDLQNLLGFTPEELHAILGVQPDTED
The following applies: protein: recombinant; tags: N-terminal GST; dsDNA, one strand shown. In a few lines: as §1

The target of a further assay is T9, SPDEF (Homo sapiens, UniProt O95238 1-335).
T9 sequence: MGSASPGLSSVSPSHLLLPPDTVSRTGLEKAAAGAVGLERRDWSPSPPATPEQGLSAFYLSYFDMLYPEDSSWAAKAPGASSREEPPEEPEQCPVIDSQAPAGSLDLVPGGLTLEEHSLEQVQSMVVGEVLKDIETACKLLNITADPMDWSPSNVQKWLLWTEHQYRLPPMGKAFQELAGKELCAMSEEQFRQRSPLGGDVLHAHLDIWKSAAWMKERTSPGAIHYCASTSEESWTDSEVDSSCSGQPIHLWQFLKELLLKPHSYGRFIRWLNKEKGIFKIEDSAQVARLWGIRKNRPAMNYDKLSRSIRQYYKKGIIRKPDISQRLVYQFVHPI
Particulars: protein: recombinant; tags: N-terminal GST; dsDNA, one strand shown. In a few lines:
as §1

In a further assay the target is T10, ETV7 (Homo sapiens, UniProt Q9Y603 1-341).
T10 sequence: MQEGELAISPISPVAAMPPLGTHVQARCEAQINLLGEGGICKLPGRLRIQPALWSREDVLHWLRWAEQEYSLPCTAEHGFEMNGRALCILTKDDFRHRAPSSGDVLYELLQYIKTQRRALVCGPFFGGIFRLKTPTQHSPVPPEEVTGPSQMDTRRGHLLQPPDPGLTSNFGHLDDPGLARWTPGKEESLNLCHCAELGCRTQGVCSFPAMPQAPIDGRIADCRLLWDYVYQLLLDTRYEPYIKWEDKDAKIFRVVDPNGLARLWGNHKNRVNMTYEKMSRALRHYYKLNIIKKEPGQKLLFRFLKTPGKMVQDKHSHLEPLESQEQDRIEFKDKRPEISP
Particulars: protein: recombinant; tags: N-terminal GST; dsDNA, one strand shown. In short, it runs like this: as §1

A further assay addresses T11, ELF5 (Homo sapiens, UniProt Q9UKW6-2 1-255).
T11 sequence: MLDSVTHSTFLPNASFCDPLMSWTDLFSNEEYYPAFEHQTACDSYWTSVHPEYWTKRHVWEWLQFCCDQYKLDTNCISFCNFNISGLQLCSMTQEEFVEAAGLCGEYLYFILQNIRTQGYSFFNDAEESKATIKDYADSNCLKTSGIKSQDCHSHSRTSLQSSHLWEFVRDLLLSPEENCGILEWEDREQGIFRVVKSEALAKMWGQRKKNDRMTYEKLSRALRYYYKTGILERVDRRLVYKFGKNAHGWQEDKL
The following applies: protein: recombinant; tags: N-terminal GST; dsDNA, one strand shown. In a few lines: as §1

A further assay addresses T12, ETV3 (Homo sapiens, UniProt P41162-2 1-143).
T12 sequence: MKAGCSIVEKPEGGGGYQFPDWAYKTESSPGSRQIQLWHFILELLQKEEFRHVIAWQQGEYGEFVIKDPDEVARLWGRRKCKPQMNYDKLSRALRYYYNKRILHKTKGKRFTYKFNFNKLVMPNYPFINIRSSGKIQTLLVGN
The following applies: protein: recombinant; tags: N-terminal GST; dsDNA, one strand shown. In short, it runs like this: as §1

Another assay deals with ETV6 (Homo sapiens, UniProt P41212 1-452). Particulars: protein: recombinant; tags: N-terminal GST; dsDNA, one strand shown. In short, it runs like this: as §1
Chain of ETV6 (P41212 whole entry): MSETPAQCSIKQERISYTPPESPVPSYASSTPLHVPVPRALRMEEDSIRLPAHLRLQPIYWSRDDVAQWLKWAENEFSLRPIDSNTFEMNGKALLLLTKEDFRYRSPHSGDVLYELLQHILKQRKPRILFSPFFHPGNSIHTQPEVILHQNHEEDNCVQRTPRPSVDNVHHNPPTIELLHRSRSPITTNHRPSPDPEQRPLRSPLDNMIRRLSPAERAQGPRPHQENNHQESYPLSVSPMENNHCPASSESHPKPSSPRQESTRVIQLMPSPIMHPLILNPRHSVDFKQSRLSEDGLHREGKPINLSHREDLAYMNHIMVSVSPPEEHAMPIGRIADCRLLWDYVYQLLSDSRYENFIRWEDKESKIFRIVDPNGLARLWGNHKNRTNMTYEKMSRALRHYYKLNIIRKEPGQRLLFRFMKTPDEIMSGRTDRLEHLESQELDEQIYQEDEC

Chain of CRX (O43186 whole entry): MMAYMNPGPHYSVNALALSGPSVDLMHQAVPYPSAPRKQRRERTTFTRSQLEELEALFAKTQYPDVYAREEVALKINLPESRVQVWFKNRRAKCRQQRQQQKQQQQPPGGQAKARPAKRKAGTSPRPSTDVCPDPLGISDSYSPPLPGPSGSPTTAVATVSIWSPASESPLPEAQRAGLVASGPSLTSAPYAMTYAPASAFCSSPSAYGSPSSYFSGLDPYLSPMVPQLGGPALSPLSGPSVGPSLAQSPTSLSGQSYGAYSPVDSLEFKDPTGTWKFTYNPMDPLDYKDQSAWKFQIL
Chain of ETV1 (P50549 whole entry): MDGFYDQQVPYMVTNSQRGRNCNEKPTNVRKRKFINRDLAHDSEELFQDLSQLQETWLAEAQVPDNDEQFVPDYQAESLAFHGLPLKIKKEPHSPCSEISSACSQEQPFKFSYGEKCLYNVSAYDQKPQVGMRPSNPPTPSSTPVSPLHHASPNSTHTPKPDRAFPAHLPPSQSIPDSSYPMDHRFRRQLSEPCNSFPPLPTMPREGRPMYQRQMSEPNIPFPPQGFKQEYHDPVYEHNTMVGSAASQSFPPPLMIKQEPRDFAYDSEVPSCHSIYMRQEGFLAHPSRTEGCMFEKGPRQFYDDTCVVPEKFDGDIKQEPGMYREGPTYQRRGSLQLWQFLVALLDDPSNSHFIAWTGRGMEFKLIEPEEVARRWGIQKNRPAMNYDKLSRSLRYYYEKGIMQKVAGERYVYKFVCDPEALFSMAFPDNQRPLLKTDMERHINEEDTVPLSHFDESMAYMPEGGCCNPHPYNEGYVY
Chain of ELF4 (Q99607 whole entry): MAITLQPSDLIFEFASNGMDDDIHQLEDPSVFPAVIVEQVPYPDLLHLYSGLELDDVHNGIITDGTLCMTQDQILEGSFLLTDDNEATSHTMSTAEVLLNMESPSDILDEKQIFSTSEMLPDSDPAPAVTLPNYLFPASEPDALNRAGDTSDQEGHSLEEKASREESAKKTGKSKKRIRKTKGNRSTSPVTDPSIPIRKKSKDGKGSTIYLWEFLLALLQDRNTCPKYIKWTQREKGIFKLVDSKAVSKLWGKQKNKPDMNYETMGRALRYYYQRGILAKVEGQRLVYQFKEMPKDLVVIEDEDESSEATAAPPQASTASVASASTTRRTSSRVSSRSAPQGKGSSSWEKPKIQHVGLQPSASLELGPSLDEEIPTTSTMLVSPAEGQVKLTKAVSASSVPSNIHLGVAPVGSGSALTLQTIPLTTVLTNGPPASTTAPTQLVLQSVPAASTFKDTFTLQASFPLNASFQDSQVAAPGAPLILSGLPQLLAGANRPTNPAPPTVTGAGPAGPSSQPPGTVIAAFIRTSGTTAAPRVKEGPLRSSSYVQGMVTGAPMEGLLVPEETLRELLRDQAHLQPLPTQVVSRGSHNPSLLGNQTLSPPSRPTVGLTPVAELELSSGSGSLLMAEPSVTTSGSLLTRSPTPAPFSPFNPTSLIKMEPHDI
Chain of HSF1 (Q00613 whole entry): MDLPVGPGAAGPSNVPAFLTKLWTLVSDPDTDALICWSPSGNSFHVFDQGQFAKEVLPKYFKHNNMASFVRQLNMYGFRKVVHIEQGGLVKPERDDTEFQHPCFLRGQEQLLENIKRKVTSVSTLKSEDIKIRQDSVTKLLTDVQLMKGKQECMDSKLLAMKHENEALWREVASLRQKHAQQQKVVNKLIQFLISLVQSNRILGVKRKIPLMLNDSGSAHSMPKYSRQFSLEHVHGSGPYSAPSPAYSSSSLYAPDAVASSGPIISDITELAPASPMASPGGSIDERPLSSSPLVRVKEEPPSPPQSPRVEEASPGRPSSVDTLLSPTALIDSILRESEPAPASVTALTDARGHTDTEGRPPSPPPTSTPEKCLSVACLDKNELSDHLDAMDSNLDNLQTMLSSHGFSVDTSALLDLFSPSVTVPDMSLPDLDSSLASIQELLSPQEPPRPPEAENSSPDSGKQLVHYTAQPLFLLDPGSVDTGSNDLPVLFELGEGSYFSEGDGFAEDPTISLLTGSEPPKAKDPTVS

As for AATCTT, the binding signal is 1.29 fold enrichment (6-mer frequency, TF over GST control) with FEV; 1.35 fold enrichment (6-mer frequency, TF over GST control) with ETV5; 2.17 fold enrichment (6-mer frequency, TF over GST control) in the assay with HSF1; 1.38 fold enrichment (6-mer frequency, TF over GST control) in the assay with SPIC; 1.31 fold enrichment (6-mer frequency, TF over GST control) in the assay with ELF4; 1.36 fold enrichment (6-mer frequency, TF over GST control) with ELK4. Moreover, the binding signal is 1.38 fold enrichment (6-mer frequency, TF over GST control) in the assay with ETV2; 1.4 fold enrichment (6-mer frequency, TF over GST control) in the assay with ELF3; 2.54 fold enrichment (6-mer frequency, TF over GST control) with CRX; 1.39 fold enrichment (6-mer frequency, TF over GST control) in the assay with ETV1; 1.26 fold enrichment (6-mer frequency, TF over GST control) with ERF; 1.38 fold enrichment (6-mer frequency, TF over GST control) with ETV3L. Further, the binding signal in the assay with ETS2 is 1.41 fold enrichment (6-mer frequency, TF over GST control); with SPDEF, 1.27 fold enrichment (6-mer frequency, TF over GST control); in the assay with ETV7 it was 1.31 fold enrichment (6-mer frequency, TF over GST control); in the assay with ELF5, 1.43 fold enrichment (6-mer frequency, TF over GST control); with ETV3, 1.31 fold enrichment (6-mer frequency, TF over GST control); with ETV6, 1.31 fold enrichment (6-mer frequency, TF over GST control).
